This is an account of results in PubChem BioAssay.

Calls of active or inactive are those of the source.

The target of test [1] is Albumin (Bos taurus) (UniProt P02769). Nature of the test: bovine serum albumin binders on microarray, profiling panel, artefact control for SMM control protein annotation, biochemical, small-molecule microarray, Alexa647 label, 635/667 nm fluorescence (AID 1118).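 Note: score merges 667 nm emission intensity and signal-to-noise per printed compound spot.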 To be noted: BSA-A647 binding, fluorescence 635 nm, higher = more signal.
Sequence of Albumin (Bos taurus) (P02769 whole entry, looked up): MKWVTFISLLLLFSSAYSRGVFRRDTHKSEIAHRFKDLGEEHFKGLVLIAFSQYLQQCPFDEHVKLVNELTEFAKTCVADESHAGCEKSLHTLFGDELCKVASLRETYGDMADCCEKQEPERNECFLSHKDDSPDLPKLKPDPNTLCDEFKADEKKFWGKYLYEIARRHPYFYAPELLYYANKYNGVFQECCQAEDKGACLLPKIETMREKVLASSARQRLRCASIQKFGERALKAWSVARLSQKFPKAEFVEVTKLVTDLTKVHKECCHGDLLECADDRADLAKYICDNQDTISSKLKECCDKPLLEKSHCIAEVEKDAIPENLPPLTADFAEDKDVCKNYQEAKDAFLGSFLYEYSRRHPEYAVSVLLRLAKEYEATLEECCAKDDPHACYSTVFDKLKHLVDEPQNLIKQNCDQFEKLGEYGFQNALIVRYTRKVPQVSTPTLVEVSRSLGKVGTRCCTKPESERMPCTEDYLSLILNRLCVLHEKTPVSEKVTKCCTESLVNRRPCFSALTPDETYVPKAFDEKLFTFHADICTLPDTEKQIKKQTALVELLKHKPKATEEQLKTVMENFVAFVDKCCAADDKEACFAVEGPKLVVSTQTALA
Test [2] in a line: small-molecule microarray binders of probe aXIP, primary screen, biochemical, NeuroSMM set, 635/667 nm fluorescence (AID 1119).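 Note: probe is the protein aXip251-270 applied at 1 µg/mL to compound-printed slides; binding of probe to printed compounds measured as 667 nm fluorescence plus signal to noise.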 The note with it: higher = more signal, called active from +8 up or from −8 down.
The nature of test [3]: small-molecule binders of probe aNOTCH3, primary screen, biochemical, small-molecule microarray, 635/667 nm fluorescence (AID 1120).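 Note: probe is a biotin-tagged antibody raised against NOTCH3 rather than NOTCH3 protein; score merges spot fluorescence near 667 nm with spot signal to noise.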 The note with it: higher = more signal.
A short description of test [4]: small-molecule binders of probe aNOTCH2, primary screen, biochemical, small-molecule microarray, 635/667 nm fluorescence (AID 1121).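 Note: score merges feature fluorescence read at 667 nm with its signal to noise.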 To be noted: higher = more signal.
The target in test [5] is Carbonic anhydrase 2 (Homo sapiens) (UniProt P00918). In words: CAII small-molecule binders, profiling panel, biochemical, small-molecule microarray, Alexa647-labelled CAII (AID 1122). To be noted: CAII-A647 binding fluorescence, higher = more signal.
Test [6] is described as follows: COS7 lysate on small-molecule microarray, probe aHis, 635 nm (AID 1123).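 Note: z-score combines 667nm fluorescence intensity with signal-to-noise per printed compound spot.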 To be noted: COS7 cell lysate, fluorescence, higher = more signal.
The nature of test [7]: compound binding in COS7 lysate, probe aLAP1, primary screen, cell lysate, small-molecule microarray (AID 1124).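 Note: lysate comes from COS7 cells expressing LAP1 and is applied at 0.3 µg/mL; score merges spot fluorescence near 667 nm with signal-to-noise over triplicate slides.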 The note with it: probe aLAP1, fluorescence, higher = more signal.
Test [8] has as its system Sam68 (KHDRBS1). Nature of the test: Sam68 small-molecule binders, primary screen, biochemical, small-molecule microarray, 635 nm fluorescence (AID 1125).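 Note: score merges 667 nm channel intensity with signal to noise over triplicate slides.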 To be noted: small-molecule microarray binding, higher = more signal.
Test [9] has as its system Chordin-like protein 2 (CHRDL2). Nature of the test: CHRDL2 small-molecule binders, primary screen, biochemical, small-molecule microarray, 635 nm fluorescence (AID 1126).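 Note: printed compound slides probed with Chrdl2 protein at 4 µg/mL for 1 h at 4 C; score merges 667 nm emission intensity with signal to noise over three replicate slides.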 The note with it: small-molecule microarray binding, fluorescence 635 nm; higher = more signal.
In test [10] the target is Concanavalin-A (Canavalia ensiformis) (UniProt P02866). In words: ConA small-molecule binders, primary screen, artefact control for SMM control protein annotation, biochemical, small-molecule microarray, Alexa647 label, 635 nm (AID 1127).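 Note: z combines 667 nm emission intensity with signal-to-noise across three replicate slides.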 The note with it: ConA-A647 binding fluorescence, higher = more signal.
Sequence of Concanavalin-A (Canavalia ensiformis) (P02866 whole entry, looked up): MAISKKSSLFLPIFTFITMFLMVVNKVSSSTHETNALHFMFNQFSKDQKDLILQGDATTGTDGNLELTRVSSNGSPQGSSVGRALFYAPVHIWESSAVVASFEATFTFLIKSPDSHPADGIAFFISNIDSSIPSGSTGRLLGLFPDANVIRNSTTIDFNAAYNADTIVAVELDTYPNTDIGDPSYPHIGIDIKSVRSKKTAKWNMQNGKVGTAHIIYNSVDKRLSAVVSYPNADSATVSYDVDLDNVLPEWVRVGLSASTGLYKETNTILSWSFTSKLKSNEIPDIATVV
Test [11] in a line: anti-His antibody binders, primary screen, artefact control for SMM control protein annotation, biochemical, small-molecule microarray, 635 nm fluorescence (AID 1128).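 Note: score merges feature fluorescence with signal-to-noise for each printed compound spot.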 To be noted: anti-His Alexa647 antibody binding, higher = more signal.
The test system of test [12] is Human papillomavirus type 1a E7 protein (residues 1-88). In words: HPV1a E7 small-molecule binders, primary screen, biochemical, small-molecule microarray, residues 1-88, 635 nm (AID 1129). The note with it: small-molecule microarray binding, fluorescence 635 nm; higher = more signal.
The target of test [13] is Focal adhesion kinase 1 (Homo sapiens) (UniProt Q05397). In words: small-molecule microarray binders of FAK, primary screen, biochemical, 635/667 nm fluorescence, BSA, DTT (AID 1130).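 Note: composite of spot emission at 667 nm and signal to noise over triplicate slides.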 The note with it: PTK2 binding, 635 nm fluorescence, higher = more signal.
Sequence of Focal adhesion kinase 1 (Homo sapiens) (Q05397 whole entry, looked up): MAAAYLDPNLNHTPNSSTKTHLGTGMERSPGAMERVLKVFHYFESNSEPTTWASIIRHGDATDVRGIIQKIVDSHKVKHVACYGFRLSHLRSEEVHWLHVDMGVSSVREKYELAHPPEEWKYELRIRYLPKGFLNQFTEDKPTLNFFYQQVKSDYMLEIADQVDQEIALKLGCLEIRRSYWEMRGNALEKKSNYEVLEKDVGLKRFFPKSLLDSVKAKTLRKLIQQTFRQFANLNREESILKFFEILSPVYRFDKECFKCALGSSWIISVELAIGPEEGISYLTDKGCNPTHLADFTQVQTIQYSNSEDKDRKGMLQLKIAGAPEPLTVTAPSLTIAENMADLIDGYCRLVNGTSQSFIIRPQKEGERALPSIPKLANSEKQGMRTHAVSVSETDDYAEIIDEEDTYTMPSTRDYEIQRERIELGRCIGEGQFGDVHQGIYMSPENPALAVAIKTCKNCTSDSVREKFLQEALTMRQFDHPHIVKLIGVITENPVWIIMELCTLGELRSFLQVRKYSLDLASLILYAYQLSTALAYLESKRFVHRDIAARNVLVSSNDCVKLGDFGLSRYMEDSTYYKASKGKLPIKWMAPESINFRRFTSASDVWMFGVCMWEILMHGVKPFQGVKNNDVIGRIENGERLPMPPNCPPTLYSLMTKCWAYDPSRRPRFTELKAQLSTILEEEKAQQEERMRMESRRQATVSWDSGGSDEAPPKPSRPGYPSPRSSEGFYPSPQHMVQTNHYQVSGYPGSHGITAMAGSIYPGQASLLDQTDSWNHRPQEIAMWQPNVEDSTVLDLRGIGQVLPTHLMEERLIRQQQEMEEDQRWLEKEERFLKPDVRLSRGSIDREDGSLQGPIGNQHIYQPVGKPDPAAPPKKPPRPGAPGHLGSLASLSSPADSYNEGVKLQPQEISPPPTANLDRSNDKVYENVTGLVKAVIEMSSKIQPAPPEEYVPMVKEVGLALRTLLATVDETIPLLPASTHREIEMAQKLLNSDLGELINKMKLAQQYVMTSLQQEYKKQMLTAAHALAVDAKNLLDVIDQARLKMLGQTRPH
The subject of test [14] is Fibrinogen (Alexa647-labelled). Nature of the test: fibrinogen binders on compound microarrays, profiling panel, artefact control for SMM control-protein annotation, biochemical, small-molecule microarray, 635/667 nm fluorescence (AID 1131).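 Note: z-score merges 667 nm fluorescence with per-spot signal-to-noise over triplicate slides.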 To be noted: fibrinogen-A647 binding fluorescence, higher = more signal.
Test [15] deals with Follistatin (Homo sapiens) (UniProt P19883). In words: follistatin binders on small-molecule microarrays, primary screen, biochemical, small-molecule microarray, 635/667 nm fluorescence (AID 1132). The note with it: FST binding, 635 nm fluorescence, higher = more signal.
Sequence of Follistatin (Homo sapiens) (P19883 whole entry, looked up): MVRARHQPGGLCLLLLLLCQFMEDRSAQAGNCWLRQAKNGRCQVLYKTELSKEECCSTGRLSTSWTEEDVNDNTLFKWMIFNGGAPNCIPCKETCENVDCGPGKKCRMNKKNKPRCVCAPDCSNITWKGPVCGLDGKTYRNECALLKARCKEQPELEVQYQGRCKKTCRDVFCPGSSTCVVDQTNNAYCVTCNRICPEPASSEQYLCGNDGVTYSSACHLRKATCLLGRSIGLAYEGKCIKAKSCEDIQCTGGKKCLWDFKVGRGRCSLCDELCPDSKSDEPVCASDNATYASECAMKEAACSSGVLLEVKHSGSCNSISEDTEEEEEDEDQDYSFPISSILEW
The target of test [16] is Fibroblast growth factor 2 (Homo sapiens) (UniProt P09038). Nature of the test: FGF2 binders on small-molecule microarrays, primary screen, biochemical, small-molecule microarray, 635/667 nm fluorescence (AID 1133). The note with it: small-molecule microarray binding, FGF2, fluorescence 635/667; higher = more signal.
Sequence of Fibroblast growth factor 2 (Homo sapiens) (P09038 whole entry, looked up): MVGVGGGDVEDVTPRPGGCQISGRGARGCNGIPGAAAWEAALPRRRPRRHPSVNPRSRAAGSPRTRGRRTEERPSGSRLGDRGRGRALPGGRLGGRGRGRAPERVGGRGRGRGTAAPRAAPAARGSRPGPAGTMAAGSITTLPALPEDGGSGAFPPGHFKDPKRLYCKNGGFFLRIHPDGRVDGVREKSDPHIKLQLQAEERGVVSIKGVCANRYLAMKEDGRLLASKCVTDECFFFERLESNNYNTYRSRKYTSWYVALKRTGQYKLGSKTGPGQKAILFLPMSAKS
A short description of test [17]: mitochondrial membrane potential change in A549 cells, profiling panel, cell-based, JC-1 fluorescence, basal, 24 h, 100 nL (AID 1138).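 Note: A549 lung adenocarcinoma cells under basal conditions with no added stimulus; test concentration not given here.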 To be noted: higher = more signal.
In test [18] the test system is Lefty1. Nature of the test: Lefty1 binders on small-molecule microarrays, primary screen, biochemical, small-molecule microarray, 635/667 nm fluorescence (AID 1139). To be noted: small-molecule microarray binding, fluorescence 635/667; higher = more signal.
In test [19] the test system is wheat germ agglutinin (Triticum aestivum), Alexa647-labelled. Nature of the test: wheat germ agglutinin binders on compound microarrays, profiling panel, artefact control for SMM control-protein annotation, biochemical, small-molecule microarray, 635/667 nm fluorescence (AID 1140).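 Note: score merges 667 nm feature emission with signal to noise over triplicate slides.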 The note with it: WGA-A647 binding, 635 nm fluorescence, higher = more signal.
The target in test [20] is Luciferin 4-monooxygenase (Photinus pyralis) (UniProt P08659). Nature of the test: firefly luciferase enzyme inhibitors, primary screen, biochemical, luminescence, purified enzyme, 2006 set (AID 1141).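 Note: cell-free assay with purified firefly luciferase at 100 ng per well in PBS; test concentration not given here.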 To be noted: SteadyGlo luminescence, 30 min, higher = more signal, called active from +8 up or from −8 down.
Sequence of Luciferin 4-monooxygenase (Photinus pyralis) (P08659 whole entry, looked up): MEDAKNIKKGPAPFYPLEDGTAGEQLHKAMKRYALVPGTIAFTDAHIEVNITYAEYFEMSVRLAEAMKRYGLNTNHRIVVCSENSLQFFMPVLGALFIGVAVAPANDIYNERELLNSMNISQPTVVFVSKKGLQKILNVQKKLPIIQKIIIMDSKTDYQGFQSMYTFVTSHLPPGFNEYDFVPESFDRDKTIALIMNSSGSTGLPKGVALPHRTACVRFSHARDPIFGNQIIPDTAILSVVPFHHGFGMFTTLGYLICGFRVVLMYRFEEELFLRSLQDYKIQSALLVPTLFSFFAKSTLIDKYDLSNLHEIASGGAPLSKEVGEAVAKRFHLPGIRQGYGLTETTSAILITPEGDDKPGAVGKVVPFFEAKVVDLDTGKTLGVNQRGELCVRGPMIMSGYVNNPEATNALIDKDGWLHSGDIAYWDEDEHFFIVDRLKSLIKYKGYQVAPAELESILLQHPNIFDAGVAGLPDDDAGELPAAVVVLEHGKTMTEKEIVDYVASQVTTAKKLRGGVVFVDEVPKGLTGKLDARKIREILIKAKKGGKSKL

With `COCCOC(=O)N1C(=O)[C@@]2(c3cc(C#CCC(C(=O)OC)C(=O)OC)ccc31)[C@H](C(=O)N1CCN(c3ncccn3)CC1)[C@H]1C(=O)O[C@H](c3ccccc3)[C@H](c3ccccc3)N1[C@@H]2c1ccccc1OCCO`, the composite z-score was -0.503 in test [1]; 0.176 in test [3]; -0.147 in test [4]; 0.347 in test [5]; 0.928 in [6]; 0.698 in [7]. The composite z-score in [8] worked out at 1.29; in test [9], 1.09; in [10] it was 1.13; in test [11] it was 1.02; in test [12], 1.2; in test [13], 0.467. The composite z-score in [14] was found to be 0.997; in [15], 1.38; in test [16] it was 1.29; in test [18], 1.54; in test [19], 0.755. The composite Z-score in [2] was -0.444 (inactive). For the same molecule, the z-score in [17] is -0.835; in test [20] it was -0.291 (inactive).
For the molecule `C=CCOC(=O)[C@H]1[C@@H]2C(=O)O[C@@H](c3ccccc3)[C@@H](c3ccccc3)N2[C@@H](c2ccc(OCCOC(=O)[C@H]3C[C@H]4C(=O)N[C@@H](CCCCNC(C)=O)C(=O)N4[C@H]3c3cccc(OCCO)c3)cc2)[C@]12C(=O)Nc1ccccc12`, the composite z-score in [1] was -0.168; in test [3], -0.0026; in [4] it was -0.114; in test [5], 0.392; in [6] it was 2.16; in test [7] it was 0.168. Further, the composite z-score is 1.25 in [8]; 1.31 in test [9]; 1.15 in test [10]; 2.14 in test [11]; 1.18 in test [12]; -0.333 in [13]. In addition, the composite z-score came to 0.525 in [14]; 1.31 in [15]; 1.53 in test [16]; 1.08 in test [18]; 0.38 in test [19]. For the same molecule, the composite Z-score in test [2] was 0.93 (inactive). In addition, the z-score in [17] was -0.472; in test [20], -0.487 (inactive).
Consider `COc1ccc([Si](C)(C)[C@@H]2[C@@H](CC(=O)N3CCC[C@H]3CO)O[C@]3(C(=O)N(c4ccccc4)c4ccccc43)[C@H]2C)cc1`, for which the composite z-score in [1] is 0.569; in [3], -0.0377; in test [4], -0.147; in [5], 0.575; in test [6] it was 1.12; in test [7], 0.237. The composite z-score in [8] stood at 1.3; in [9], 0.553; in test [10], 0.894; in test [11], 0.806; in [12], 1.22; in test [13] it was 0.472. The composite z-score in [14] is 0.94; in [15], 1.1; in test [16], 0.642; in test [18] it was 1.01; in [19] it was 0.2. Besides, the composite Z-score in test [2] was 0.723 (inactive). Besides, the results for the z-score in test [17] and in test [20] were -0.228 and 0.659 (inactive), respectively.
On to `C=C[C@H](CO)NS(=O)(=O)c1ccc(Br)cc1`, for which the composite z-score is 0.158 in test [1]; 0.234 in [3]; -0.127 in test [4]; -0.0876 in [5]; 1 in test [6]; 0.117 in [7]. The composite z-score in test [8] was 0.562; in test [9], 0.704; in test [10] it was 0.549; in [11] it was 0.461; in test [12], 0.446; in test [13] it was 0.179. In addition, the composite z-score was 0.28 in test [14]; 1.06 in [15]; 0.464 in test [16]; 0.28 in [18]; 0.279 in test [19]. Also, in test [2], the composite Z-score was 0.058 (inactive). The z-score in [17] was 1.19; in test [20], -0.877 (inactive).
`COc1ccc(C#Cc2ccc3c(c2)[C@]2(C(=O)N3)[C@H](C(=O)Nc3nc4ccccc4s3)[C@H]3C(=O)O[C@H](c4ccccc4)[C@H](c4ccccc4)N3[C@@H]2c2ccc(O)cc2)cc1`: the composite z-score in test [1] was determined as 0.835; in test [3] it was 1.29; in test [4] it was 0.158; in [5], 0.406; in test [6], 2.65; in [7], 0.641. Also, the composite z-score in test [8] is 1.31; in test [9], 0.172; in test [10] it was 1.12; in [11], 0.973; in test [12], 1.24; in [13] it was 0.289. Further, the composite z-score in [14] is 0.997; in test [15], 1.38; in test [16] it was 0.882; in test [18], 1.72; in test [19] it was 1.18. In addition, in test [2], the composite Z-score was 0.257 (inactive). Moreover, the z-score in [17] was -2.22; in [20], 0.0616 (inactive).
For `C=CCN1C(=O)[C@@]2(CC=C)N=C(c3ccc(OCCCO)cc3)O[C@H]2c2ccccc21`, the composite z-score in test [1] was found to be 0.272; in test [3], 0.323; in test [4] it was 0.189; in test [5], 0.614; in test [6], 3.3; in test [7], 1.05. For the same molecule, the composite z-score was determined as 1.3 in [8]; 1.33 in test [9]; 1.05 in test [10]; 2.12 in test [11]; 1.2 in test [12]; 0.743 in test [13]. The composite z-score in test [14] turned out to be 0.576; in test [15] it was 1.49; in test [16], 1.76; in test [18], 1.17; in test [19] it was 0.503. Besides, in [2], the composite Z-score is 0.33 (inactive). Moreover, the z-score in test [17] was 2.66; in [20], -9.06 (active).
